# Laboratory results taken from PubChem BioAssay (NCATS).
# Records with an inconclusive call do not appear. Entries that show only a call come without a potency. Activity calls are given as the source filed them. Unless noted, calls follow the shape of the dose curve; as a rule, active = well fitted curve in the direction sought with a large enough effect; inconclusive = small, poorly fitted or top-dose-only effect, or another doubt; inactive = no such curve, though single readings can be large; an effect the other way counts as inactive or inconclusive.
# Key:
# [1] = UWB1.289 Cancer Cell Toxicity qHTS against the NCATS CANVASS Library (AID 1347347); also: nearly all actives have a fitted effect of over 60% in size; also: potency is read from the fitted curve at half-maximal effect
# Method in brief: (§1)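 Viability read-out: CellTiter-Glo luminescence after 72 h compound exposure at 37 °C/5% CO2. Cells plated at 1000/well, 4 h pre-incubation; 11-point titration. Bortezomib served as control.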
# [2] = Panc-1005 Cancer Cell Toxicity qHTS against the NCATS CANVASS Library (AID 1347349); also: nearly all actives have a fitted effect of over 60% in size; also: potency is read from the fitted curve at half-maximal effect
# Method in brief: as §1
# [3] = U-118MG Cancer Cell Toxicity qHTS against the NCATS CANVASS Library (AID 1347351); also: potency is read from the fitted curve at half-maximal effect
# Method in brief: as §1
# [4] = COV-362 Cancer Cell Toxicity qHTS against the NCATS CANVASS Library (AID 1347352)
# Method in brief: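 First, 1000 cells go into each well and rest for 4 hours. Next, an 11-point dilution range is pinned in. Plates then incubate 72 hours before CellTiter-Glo addition and luminescence reading.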
# [5] = target: Nuclear receptor subfamily 1 group I member 3 (Homo sapiens) (UniProt Q14994); assay: qHTS for Constitutive Androstane Receptor (CAR) Agonist screened against the NCATS CANVASS Library (AID 1347373);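 also: every well also contained 1.5 µM PK11195 alongside the test compound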; also: potency is read from the fitted curve at half-maximal effect
# Method in brief: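 Cells were plated and allowed to attach for 4hr, then dosed with compound in an 11-point series alongside 1.5uM PK11195. After 24hr at 37C, viability was measured fluorometrically and CAR-driven CYP2B6 reporter luminescence was recorded.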
# [6] = qHTS for Antimalaria activity screened against the NCATS CANVASS Library (AID 1347380); also: nearly all actives have a fitted effect of over 40% in size; also: potency is read from the fitted curve at half-maximal effect;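 as to activity change, negative = inhibition: Plasmodium falciparum strain Dd2 asexual parasites grown in red blood cells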
# Method in brief: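 Compounds are titrated over 11 concentrations onto Dd2 parasite cultures (0.3% parasitemia, 2.5% hematocrit). Growth over 72 h at 37C in low oxygen is measured as SYBR Green DNA fluorescence after lysis.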
# [7] = qHTS assay for small molecule disruptors of mitochondrial membrane potential screened against the NCATS CANVASS Library (AID 1347389); also: nearly all actives have a fitted effect of over 60% in size
# Method in brief: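 Mitochondrial depolarization in HepG2 cells is scored as a falling aggregate-to-monomer fluorescence ratio after 1 hr compound exposure and 30 min staining with Mito-MPS dye at 37C, each compound tested as an 11-point titration.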
# [8] = qHTS for activators of Nrf2/ARE signaling pathway screened against the NCATS CANVASS Library (AID 1347391); also: nearly all actives have a fitted effect of over 60% in size; also: potency is read from the fitted curve at half-maximal effect
# Method in brief: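 Beta-lactamase reporter signal, read as 460 and 530 nm emission under 405 nm excitation after 2 h CCF4 loading, reflected ARE activation in HepG2 cells treated 16 h with an 11-point series.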
# [9] = HPAF-II Cancer Cell Toxicity qHTS against the NCATS CANVASS Library (AID 1347346); also: nearly all actives have a fitted effect of over 55% in size; also: potency is read from the fitted curve at half-maximal effect
# Method in brief: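 First, HPAF-II cells are plated (1000 cells/well) and held 4 h at 37 degrees C. Next, compounds are pin-transferred as an 11-point series. After 72 h, CellTiter-Glo is added and luminescence measured.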
# [10] = A2780 Cisplatin Sensitive Ovarian Cancer Cell Toxicity qHTS against the NCATS CANVASS Library (AID 1347353); also: nearly all actives have a fitted effect of over 60% in size; also: potency is read from the fitted curve at half-maximal effect
# Method in brief: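 Cells are plated at 750 per well and rest for 4 hours. Compounds are added across eleven concentrations, and incubated 72 hours before ATP is quantified by luminescence.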
# [11] = qHTS for Activators of p53 Stress Response Pathway screened against the NCATS CANVASS Library (AID 1347388); also: potency is read from the fitted curve at half-maximal effect
# Method in brief: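 Beta-lactamase reporter driven by p53 response elements in HCT-116 cells, read as the 460 nm/530 nm emission ratio after CCF4 loading, following 16 h of exposure to an 11-point series. Cell viability was measured in the same wells by CellTiter-Glo luminescence.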
# [12] = Vero-766 cells viability qHTS against the NCATS CANVASS Library: Counterscreen for Zika virus inhibition assay (AID 1347394); also: nearly all actives have a fitted effect of over 60% in size
# Method in brief: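 CellTiter-Glo luminescence, lower signal indicating cytotoxicity. Vero 766 cells without Zika virus, 1000 cells/well, plated overnight, then treated 72 h at 37C across an 11-point series.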
# [13] = qHTS for Hypoxia signaling pathway (HIF-1) agonists against the NCATS CANVASS Library (AID 1347375)
# Method in brief: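 Cells plated and rested 5 h, compounds pinned in DMSO across 11 concentrations, incubated 17 h at 37C, loaded with CCF4-AM for 2 h, fluorescence read at 460 and 530 nm, then CellTiter-Glo luminescence measured for viability and normalization.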
# [14] = OV-SAHO Cancer Cell Toxicity qHTS against the NCATS CANVASS Library (AID 1347348); also: nearly all actives have a fitted effect of over 55% in size; also: potency is read from the fitted curve at half-maximal effect
# Method in brief: as §1
# [15] = qHTS Assay for Lipid Storage Modulators (AID 1519; calls by dose curve); conditions: Drosophila S3 cells, BODIPY lipid droplet/cell ratio, laser cytometry, cells loaded with oleic acid; for activity change, negative = inhibition: at 57.5 µM (top of the series)
# Method in brief: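 Cells seeded at 5,000 per well were treated with compounds over a concentration series and loaded with oleic acid (400 uM, as added). Lipid droplet fluorescence (488 nm excitation, 500-530 nm channel) was read by laser-scanning cytometry and normalized to 20 uM Triacsin C.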
# [16] = Viability qHTS for inhibitors of the SERCaMP assay screened against the NCATS CANVASS Library (AID 1347400); also: nearly all actives have a fitted effect of over 70% in size; also: potency is read from the fitted curve at half-maximal effect
# Method in brief: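 Seed SH-SY5Y-GLuc SERCaMP MJH297 cells at 1000 per well, incubate 4 h, add compounds across an 11-point range, incubate 48 h at 37C, then add CellTiter-Glo and read luminescence.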
# [17] = target: Calcium and integrin-binding protein 1 (Homo sapiens) (UniProt Q99828); assay: Primary qHTS for Identification of Calcium Integrin Binding Protein 1 (CIB1) Competitor (AID 1508620);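 also: GST tagged CIB1 binding a fluorescein labelled alphaIIb integrin peptide tracer; top concentration of the series differs between compounds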
# Method in brief: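 CIB1-GST (1 uM final) and compound incubated 15 min at room temperature before adding FITC-alphaIIb peptide tracer (100 nM final). Competition for binding read by fluorescence polarization (ex 480, em 540) after another 15 min at room temperature.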
# [18] = target: Ubiquitin carboxyl-terminal hydrolase 1 (Homo sapiens) (UniProt O94782); assay: Inhibitors of USP1/UAF1: Pilot qHTS (AID 504865);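 also: rhodamine fluorescence freed from ubiquitin-rhodamine substrate followed over time; top concentration of the series differs between compounds; nearly all actives have a fitted effect of over 35% in size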
# Method in brief: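 1nM USP1/UAF1 + cpd, 15 min RT; start w/ Ub-Rho 150nM final; kinetic FL 480/540 nm, 6 reads q60 s. Buffer 50mM HEPES pH 7.8, 0.5mM EDTA, 1mM TCEP, 0.01% Tween-20, 0.1 mg/ml BSA.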
# [19] = qHTS profiling for inhibitors of Plasmodium falciparum proliferation (AID 504749); also: potency is read from the fitted curve at half-maximal effect; as to all read-outs here: nearly all actives have a fitted effect of over 60% in size; conditions: P. falciparum in erythrocytes, SYBR Green DNA, 72 h; for activity, negative = inhibition: at 28.7 µM (top of the series)
# Method in brief: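 SYBR Green fluorescence of parasite DNA, read after lysis and overnight dark incubation, measured growth over 72 h in erythrocyte culture at 0.3% parasitemia and 2.5% hematocrit. Data normalised to DMSO and 0.29 uM artemisinin, with plate-drift correction.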
# [20] = target: Cytochrome P450 2C9 (Homo sapiens) (UniProt P11712); assay: Cytochrome P450 family 2 subfamily C member 9 (CYP2C9) small molecule antagonists: luciferase biochemical (cell-free) qHTS assay (AID 1645842; active = well fitted curve in the direction sought with a large enough effect in the repeat runs; an effect the other way counts as inactive or inconclusive; also: nearly all actives have a fitted effect of over 55% in size; also: potency is read from the fitted curve at half-maximal effect)
# Method in brief: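 P450-Glo CYP2C9 system: proluciferin substrate with enzyme in mix containing 0.4% BSA, 10 min at room temperature, then NADPH regeneration solution added and incubated 1 h at 37C. Detection reagent stopped reaction; luminescence read after 20 min as RLU.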
# [21] = measured here: cell count channel max response
# [22] = measured here: lipid channel max response
# Cytochrome P450 2C9 (Homo sapiens), sequence (P11712 whole entry, looked up): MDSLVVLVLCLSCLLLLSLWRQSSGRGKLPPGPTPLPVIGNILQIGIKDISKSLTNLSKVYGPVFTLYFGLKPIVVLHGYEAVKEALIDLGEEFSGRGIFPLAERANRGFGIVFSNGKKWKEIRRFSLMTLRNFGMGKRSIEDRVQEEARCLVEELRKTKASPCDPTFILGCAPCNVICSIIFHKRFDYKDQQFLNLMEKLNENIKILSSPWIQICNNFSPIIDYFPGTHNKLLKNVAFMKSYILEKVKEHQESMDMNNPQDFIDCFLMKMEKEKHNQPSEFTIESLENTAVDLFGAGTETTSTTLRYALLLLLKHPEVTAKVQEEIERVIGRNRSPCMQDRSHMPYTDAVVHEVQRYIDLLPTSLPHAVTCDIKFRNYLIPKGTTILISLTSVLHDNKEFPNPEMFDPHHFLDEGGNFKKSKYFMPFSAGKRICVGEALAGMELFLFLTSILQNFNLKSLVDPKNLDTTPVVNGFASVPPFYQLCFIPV
# Nuclear receptor subfamily 1 group I member 3 (Homo sapiens), sequence (Q14994 whole entry, looked up): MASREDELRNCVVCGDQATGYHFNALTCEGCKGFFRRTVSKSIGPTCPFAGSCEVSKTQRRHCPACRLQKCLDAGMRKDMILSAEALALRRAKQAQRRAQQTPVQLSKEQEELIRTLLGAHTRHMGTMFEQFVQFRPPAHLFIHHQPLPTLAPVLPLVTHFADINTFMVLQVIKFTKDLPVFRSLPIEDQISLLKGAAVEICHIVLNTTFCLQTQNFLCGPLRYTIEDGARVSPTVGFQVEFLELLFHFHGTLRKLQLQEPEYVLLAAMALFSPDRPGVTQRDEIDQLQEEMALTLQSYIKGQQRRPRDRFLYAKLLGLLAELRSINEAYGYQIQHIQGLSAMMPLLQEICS
# Calcium and integrin-binding protein 1 (Homo sapiens), sequence (Q99828 whole entry, looked up): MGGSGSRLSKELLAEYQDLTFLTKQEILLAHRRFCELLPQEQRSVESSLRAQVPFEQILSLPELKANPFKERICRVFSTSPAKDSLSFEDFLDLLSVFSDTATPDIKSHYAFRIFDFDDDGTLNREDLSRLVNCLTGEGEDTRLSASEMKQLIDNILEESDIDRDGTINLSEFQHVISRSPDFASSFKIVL
# Ubiquitin carboxyl-terminal hydrolase 1 (Homo sapiens), sequence (O94782 whole entry, looked up): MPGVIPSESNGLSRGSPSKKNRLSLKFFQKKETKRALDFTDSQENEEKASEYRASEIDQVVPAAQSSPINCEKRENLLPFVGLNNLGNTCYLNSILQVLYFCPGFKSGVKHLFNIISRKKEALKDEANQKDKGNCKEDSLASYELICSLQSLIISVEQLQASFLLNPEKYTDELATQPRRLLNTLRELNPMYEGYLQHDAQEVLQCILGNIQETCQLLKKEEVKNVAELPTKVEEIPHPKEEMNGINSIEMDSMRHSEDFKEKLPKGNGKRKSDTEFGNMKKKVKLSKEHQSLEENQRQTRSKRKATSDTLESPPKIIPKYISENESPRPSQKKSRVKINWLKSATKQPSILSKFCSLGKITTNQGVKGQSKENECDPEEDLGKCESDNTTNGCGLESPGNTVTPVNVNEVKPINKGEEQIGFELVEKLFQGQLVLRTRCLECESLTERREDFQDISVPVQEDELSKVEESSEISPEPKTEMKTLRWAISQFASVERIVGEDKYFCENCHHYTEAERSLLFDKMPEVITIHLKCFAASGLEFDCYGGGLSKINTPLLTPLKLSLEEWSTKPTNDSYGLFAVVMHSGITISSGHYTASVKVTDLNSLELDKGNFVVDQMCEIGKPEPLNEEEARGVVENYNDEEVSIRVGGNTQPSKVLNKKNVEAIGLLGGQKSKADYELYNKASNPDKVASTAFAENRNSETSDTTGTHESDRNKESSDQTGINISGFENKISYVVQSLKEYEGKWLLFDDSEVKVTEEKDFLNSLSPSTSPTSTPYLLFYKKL
smiles,measurement,setting,value
COc1cc2oc3ccccc3c(=O)c2cc1OC,Potency,[1],inactive
same,Potency,[2],inactive
same,Potency,[3],30.6 µM (active)
same,Potency,[4],inactive
same,Potency,[5],38.2 µM (active)
same,Potency,[6],4.9 nM (active)
same,Potency,[7],inactive
same,Potency,[8],3.41 µM (active)
C/C(=C\[C@H](C)C(=O)/C=C/CC1CC(=O)NC(=O)C1)[C@@H]1OC(=O)CCCC/C=C/[C@H](O)[C@@H](O)[C@@H]1C,Potency,[9],18.8 µM (active)
same,Potency,[2],14.9 µM (active)
same,Potency,[10],10.5 µM (active)
same,Potency,[6],inactive
same,Potency,[11],inactive
same,Potency,[7],inactive
same,Potency,[8],4.67 µM (active)
same,Potency,[12],inactive
COc1ccc([C@@H]2c3cc4c(cc3C(=O)[C@H](C)C2C)OCO4)cc1OC (some centres undefined),Potency,[4],inactive
same,outcome,[13],inactive
same,Potency,[11],11.7 µM (active)
same,Potency,[7],inactive
C=C1C[C@H]2O[C@@H]3[C@@H]4[C@H](CC[C@@](C)(O)[C@@H]42)[C@H](C)COC3(C)[C@@H](OC(=O)CCCCCCC)CC1=O (some centres undefined),Potency,[1],18.8 µM (active)
same,Potency,[14],18.8 µM (active)
C/C(=C\[C@H](C)C(=O)C[C@H](O)CC1CC(=O)NC(=O)C1)[C@@H]1OC(=O)CCCC/C=C/[C@@H](O)C[C@@H]1C,Potency,[1],9.41 µM (active)
same,Potency,[10],2.35 µM (active)
same,Potency,[5],inactive
same,outcome,[13],inactive
same,Potency,[7],inactive
C=C[C@@](C)(O)CC[C@@H]1[C@@]2(C)CCCC(C)(C)[C@@H]2CC[C@@]1(C)O,"activity change, negative = inhibition",[15],-12.3% (inactive)
same,max response,[15]; [21],-15%
same,max response,[15]; [22],-21.7%
same,Potency,[4],inactive
same,Potency,[10],inactive
same,Potency,[5],inactive
same,outcome,[13],inactive
same,Potency,[7],inactive
same,Potency,[8],inactive
same,Potency,[12],inactive
COc1cc2c(cc1OC)[C@@H](c1ccc3c(c1)OCO3)C(C)[C@@H](C)C2=O (some centres undefined),Potency,[2],inactive
same,Potency,[3],inactive
same,Potency,[4],inactive
same,Potency,[5],9.33 µM (active)
same,Potency,[7],inactive
CC1=C(C)C(=O)OC(C(C)C2(O)CCC3C4C5OC5C5(O)CC=CC(=O)C5(C)C4CCC32C)C1 (centres undefined),Potency,[9],inactive
same,Potency,[3],inactive
same,outcome,[13],inactive
same,Potency,[7],inactive
same,Potency,[12],inactive
CN1CCc2cc3c(c4c2C1(C)C(=O)c1cc(O)ccc1-4)OCO3 (centres undefined),outcome,[13],inactive
same,Potency,[7],inactive
same,Potency,[8],inactive
C/C(=C\[C@@H](C)CC/C=C/CC/C=C/C(=O)O)[C@H](O)[C@H](C)C(=O)CCCC1CC(=O)NC(=O)C1,Potency,[9],6.68 µM (active)
same,Potency,[14],inactive
same,Potency,[3],inactive
same,Potency,[4],inactive
same,Potency,[10],inactive
same,Potency,[5],inactive
same,outcome,[13],inactive
same,Potency,[6],inactive
same,Potency,[7],inactive
same,Potency,[16],inactive
C/C=C/c1cc2c(c(=O)o1)C(=O)[C@@H](O)[C@H](C)O2,Potency,[14],16.7 µM (active)
same,Potency,[2],13.3 µM (active)
same,Potency,[3],inactive
same,outcome,[13],inactive
same,Potency,[6],inactive
same,Potency,[11],37.1 µM (active)
same,Potency,[8],4.67 µM (active)
same,Potency,[12],inactive
same,Potency,[16],34 µM (active)
COc1ccc(-n2cnc3cc(C(=O)N4CCCCC4)ccc32)cc1,Potency,[17],inactive
Cc1ccc(-n2c(C)cc(-c3nnc4n3CCCCC4)c2C)cc1,Potency,[17],inactive
C[C@@]12C(=O)OC(=O)[C@]1(C)[C@H]1CC[C@@H]2O1,Potency,[18],inactive
same,Potency,[19]; parasite line A,3.98 µM (active)
same,Potency,[19]; parasite line B,3.16 µM (active)
O=C(CCCc1ccc2cccnc2n1)NCc1cc(-c2ccc(F)c(C(F)(F)F)c2)no1,Potency,[17],inactive
Clc1cccc(-c2ccc(-c3nnc(CCCc4ccc5cccnc5n4)o3)cc2)c1,Potency,[17],inactive
C=C1CCC2[C@](C)(CO)C(O)CC[C@]2(C)C1C/C=C1/C(=O)OCC1O (some centres undefined),"activity change, negative = inhibition",[15],2.99% (inactive)
same,max response,[15]; [21],11%
same,max response,[15]; [22],17.4%
same,Potency,[18],inactive
same,"activity, negative = inhibition",[19]; parasite line A,-24.6% (inactive)
same,"activity, negative = inhibition",[19]; parasite line B,-25.9% (inactive)
COC1=C(OC)C(=O)C(C/C=C(\C)CC/C=C(\C)CC/C=C(\C)CC/C=C(/C)CC/C=C(\C)CC/C=C(\C)CC/C=C(\C)CC/C=C(\C)CC/C=C(\C)CCC=C(C)C)=C(C)C1=O,"activity change, negative = inhibition",[15],8.3% (inactive)
same,max response,[15]; [21],17.1%
same,max response,[15]; [22],27.6%
same,Potency,[18],inactive
Cc1cccc(/C=N/Nc2cc(N3CCOCC3)nc(OCCc3ccccn3)n2)c1,Potency,[20],7.56 µM (active)
NS(=O)(=O)c1ccc(Cc2c(-c3cccc(-c4ccccc4)c3)nn(-c3nc(C(=O)O)cs3)c2CC2CC2)cc1,Potency,[20],21.3 µM (active)
Cc1c(CN2CCN(C(=O)[C@H](C)O)CC2)sc2c(N3CCOCC3)nc(-c3cnc(N)nc3)nc12,Potency,[20],inactive
CC(/C=C1\SC(=S)N(CC(=O)O)C1=O)=C\c1ccccc1,Potency,[18],inactive
same,"activity, negative = inhibition",[19]; parasite line A,-3.63% (inactive)
O=C(O)c1ccc(O)c2ncccc12,Potency,[17],inactive
O=C(/C=C/c1cccnc1)NCCCCC1CCN(C(=O)c2ccccc2)CC1,Potency,[20],13.5 µM (active)
Cn1cc(/C=C2\C(=O)Nc3cccnc32)c2ccccc21,Potency,[20],inactive
